Our source for the Potency and outcome values is PubChem BioAssay (NCATS).

The structures appear in SMILES notation. Inconclusive results are not listed. The source made the active and inactive calls. Unless noted, calls follow the shape of the dose curve; as a rule, active = well fitted curve in the direction sought with a large enough effect; inconclusive = small, poorly fitted or top-dose-only effect, or another doubt; inactive = no such curve, though single readings can be large; an effect the other way counts as inactive or inconclusive.

Experiment [1] is described as follows: qHTS Screen of the MIPE 4.0 Collection Against Ewings Sarcoma (TC32) (AID 1259256). Also: nearly all actives have a fitted effect of over 45% in size. Also: potency is read from the fitted curve at half-maximal effect. In a few lines: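 Measured: ATP luminescence (CellTiter-Glo) 10 min after reagent addition, following 48 h drug treatment. Relative luciferase units converted to percent activity, with no-cell wells as full and DMSO wells as zero inhibition.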
A general note: In qHTS, concentration-response curves come from the screen itself.

Experiment [2] can be described thus: P-glycoprotein substrates identified in KB-8-5-11 adenocarcinoma cell line, qHTS therapeutic library screen (AID 1346987). Also: nearly all actives have a fitted effect of over 65% in size. Also: potency is read from the fitted curve at half-maximal effect. In short, it runs like this: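 Human cervical adenocarcinoma KB-8-5-11 cells, selected in colchicine to over-express P-gp and assayed without it, were exposed for 72 h to titrated compounds. An ATP-based luminescent viability signal gave AC50.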

Experiment [3] in a line: NS1 protein of Zika virus - qHTS assay to identify small molecule inhibitors in human HEK 293 cells (AID 1347053). Also: nearly all actives have a fitted effect of over 55% in size. Also: potency is read from the fitted curve at half-maximal effect. In short, it runs like this:
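TR-FRET signal from two anti-ZIKV NS1 antibodies quantified NS1 in HEK 293 cells 24 h after MR766 infection at MOI = 0.5; compounds were added 1 h before virus. Uninfected cells and infected cells defined the NS1 normalization range.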

The nature of experiment [4]: qHTS of pediatric cancer cell lines to identify multiple opportunities for drug repurposing: Primary screen for TC32 cells (AID 1347089). Also: nearly all actives have a fitted effect of over 60% in size. Also: potency is read from the fitted curve at half-maximal effect. In a few lines:
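TC32 cells, 500-1,000/well in growth medium, compound-treated 48 h at 37 °C; viability from CellTiter-Glo luminescence. Primary screen: MIPE 11-point (0.78 nM–46 µM final), NPC 8-point (0.59 nM–46 µM final); confirmatory at 11-point dilutions.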

Experiment [5] is described as follows: qHTS of pediatric cancer cell lines to identify multiple opportunities for drug repurposing: Primary screen for DAOY cells (AID 1347090). Also: nearly all actives have a fitted effect of over 55% in size. Also: potency is read from the fitted curve at half-maximal effect. In a few lines:
(§1)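 Eight- or eleven-point concentration series, 48 h treatment at 37 degrees C in growth media; readout CellTiter-Glo luminescence. Potency and efficacy were taken from the concentration-response curves.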

A short description of experiment [6]: qHTS of pediatric cancer cell lines to identify multiple opportunities for drug repurposing: Primary screen for SJ-GBM2 cells (AID 1347091). Also: potency is read from the fitted curve at half-maximal effect. In short, it runs like this: as §1
A short description of experiment [7]: qHTS of pediatric cancer cell lines to identify multiple opportunities for drug repurposing: Primary screen for A673 cells (AID 1347092). Also: nearly all actives have a fitted effect of over 45% in size. Also: potency is read from the fitted curve at half-maximal effect. In short, it runs like this:
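A673 cells (500-1,000 cells/well) were treated 48 hours at 37 degrees C with compounds at 11-point (0.78 nM to 46 µM) or 8-point (0.59 nM to 46 µM) dilutions. Viability read by CellTiter-Glo luminescence; concentration-response curves fitted.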

The nature of experiment [8]: qHTS of pediatric cancer cell lines to identify multiple opportunities for drug repurposing: Primary screen for SK-N-MC cells (AID 1347093). Also: potency is read from the fitted curve at half-maximal effect. In a few lines:
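Metabolically active cells were quantified by ATP-dependent luminescence (CellTiter-Glo, 15 min at room temperature) following 48 h treatment. Cells had been plated at 500-1,000 per well and settled for 5 h beforehand.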

Experiment [9] is described as follows: qHTS of pediatric cancer cell lines to identify multiple opportunities for drug repurposing: Primary screen for BT-37 cells (AID 1347094). Also: potency is read from the fitted curve at half-maximal effect. In short, it runs like this: (§2)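 Following a 5-hour attachment period, cells at 500-1,000/well received compounds and were cultured for 48 hours. CellTiter-Glo was added and luminescence read to estimate viable, metabolically active cells.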

Experiment [10] can be described thus: qHTS of pediatric cancer cell lines to identify multiple opportunities for drug repurposing: Primary screen for NB-EBc1 cells (AID 1347095). Also: potency is read from the fitted curve at half-maximal effect. In a few lines:
as §2

The nature of experiment [11]: qHTS of pediatric cancer cell lines to identify multiple opportunities for drug repurposing: Primary screen for U-2 OS cells (AID 1347096). Also: nearly all actives have a fitted effect of over 50% in size. Also: potency is read from the fitted curve at half-maximal effect. In short, it runs like this:
(§3)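 Cells (500-1,000/well) in growth media were settled 5 h at 37 degrees C, then given compounds for 48 h. Viability was read as CellTiter-Glo luminescence. Primary runs used MIPE at 11 points (0.78 nM-46 µM) and NPC at 8 points (0.59 nM-46 µM); follow-ups used 11 points.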

The nature of experiment [12]: qHTS of pediatric cancer cell lines to identify multiple opportunities for drug repurposing: Primary screen for Saos-2 cells (AID 1347097). Also: nearly all actives have a fitted effect of over 40% in size. Also: potency is read from the fitted curve at half-maximal effect. In short, it runs like this: as §2
The nature of experiment [13]: qHTS of pediatric cancer cell lines to identify multiple opportunities for drug repurposing: Primary screen for NB1643 cells (AID 1347099). Also: nearly all actives have a fitted effect of over 50% in size. Also: potency is read from the fitted curve at half-maximal effect. In a few lines: as §2
A short description of experiment [14]: qHTS of pediatric cancer cell lines to identify multiple opportunities for drug repurposing: Primary screen for LAN-5 cells (AID 1347100). Also: potency is read from the fitted curve at half-maximal effect. In short, it runs like this: as §3
Experiment [15] in a line: P-glycoprotein substrates identified in KB-3-1 adenocarcinoma cell line, qHTS therapeutic library screen (AID 1346986). Also: nearly all actives have a fitted effect of over 60% in size. In short, it runs like this:
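Using luminescence to quantify ATP, parental and P-gp-overexpressing KB cells were compared after 72 h compound titration. KB-8-5-11 was also run with the P-gp inhibitor tariquidar.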

Experiment [16] can be described thus: qHTS of pediatric cancer cell lines to identify multiple opportunities for drug repurposing: Primary screen for SK-N-SH cells (AID 1347098).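 Also: DMSO served as neutral control and bortezomib at 2.3 µM as positive control; nearly all actives have a fitted effect of over 65% in size.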 In a few lines: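 Cells (500-1,000/well) rested 5 h, then received compounds for 48 h; metabolically active cells were measured by CellTiter-Glo luminescence. Final concentrations spanned up to 46 µM (MIPE, 11-point) or 0.59 nM-46 µM (NPC, 8-point) in primary screens, 11-point in follow-ups.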

A short description of experiment [17]: Natriuretic polypeptide receptor (hNpr1) antagonism - Pilot counterscreen GloSensor control cell line (AID 1347045; calls by dose curve; also: series mostly up to about 38 µM). In a few lines:
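The SNP-driven cGMP luminescence signal (50 uM, 20 min, room temperature) was measured in GloSensor HEK293 control cells. Compounds were tested as a LOPAC titration series and preincubated for 30-50 min.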
(In general: A counterscreen serves to expose hits that act by an unwanted route or on another target.)

Experiment [18] addresses Atrial natriuretic peptide receptor 1 (Homo sapiens) (UniProt P16066). Kind of experiment: Natriuretic polypeptide receptor (hNpr1) antagonism - Pilot screen (AID 1347049; calls by dose curve;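 also: HEK293 cells with hNpr1 and GloSensor cGMP luciferase stimulated by 0.1 nM hNppA; agonist-evoked cGMP luminescence read 20 min after hNppA addition; series mostly up to about 58 µM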). In short, it runs like this: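 Cells expressing receptor plus cGMP biosensor are seeded and incubated overnight at 37C, then loaded with GloSensor reagent (2% final) at room temperature for 2 h. Library compounds go on for 30 min. A pre-read precedes agonist (hNppA, 0.1 nM final) and a 20-min readout.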

Experiment [19] deals with Atrial natriuretic peptide receptor 2 (Homo sapiens) (UniProt P20594). In words: Natriuretic polypeptide receptor (hNpr2) antagonism - Pilot subtype selectivity assay (AID 1347050; calls by dose curve). In a few lines:
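Read-out: GloSensor luminescence (CCD imager), baseline vs post-stimulation. HEK293 cells expressing hNpr2; compounds pre-incubated 30-50 min at ambient temperature; hNppC 1 nM final, 20 min.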

Experiment [20] deals with Parathyroid hormone/parathyroid hormone-related peptide receptor (Homo sapiens) (UniProt Q03431). Kind of experiment: qHTS for PTHR1 Agonists: Optimization Screen against the NCGC LOPAC library (AID 1347079).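 Also: GloSensor cAMP luminescence in HEK-293 GP2 cells expressing human PTHR1 with IBMX.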 In a few lines: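 Signal increase flags agonism. GP2 cells, derived from HEK-293, express human PTHR1 and a GloSensor cAMP construct.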
Chain of Parathyroid hormone/parathyroid hormone-related peptide receptor (Homo sapiens) (Q03431 whole entry, looked up): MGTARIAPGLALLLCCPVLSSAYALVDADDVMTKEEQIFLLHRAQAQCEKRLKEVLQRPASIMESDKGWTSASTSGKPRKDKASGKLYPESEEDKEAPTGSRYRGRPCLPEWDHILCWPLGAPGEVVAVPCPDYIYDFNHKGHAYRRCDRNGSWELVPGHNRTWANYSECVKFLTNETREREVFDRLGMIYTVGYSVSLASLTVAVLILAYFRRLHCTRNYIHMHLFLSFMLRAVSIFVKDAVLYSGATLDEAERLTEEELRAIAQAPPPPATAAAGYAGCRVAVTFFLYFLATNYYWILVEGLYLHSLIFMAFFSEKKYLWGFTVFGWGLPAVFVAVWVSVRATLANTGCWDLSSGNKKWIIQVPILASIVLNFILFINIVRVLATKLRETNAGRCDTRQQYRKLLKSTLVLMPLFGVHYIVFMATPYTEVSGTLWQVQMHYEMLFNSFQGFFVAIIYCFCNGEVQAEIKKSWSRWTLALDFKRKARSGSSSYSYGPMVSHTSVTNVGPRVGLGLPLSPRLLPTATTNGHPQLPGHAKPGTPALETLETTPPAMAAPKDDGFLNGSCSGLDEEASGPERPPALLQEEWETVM

Chain of Atrial natriuretic peptide receptor 1 (Homo sapiens) (P16066 whole entry, looked up): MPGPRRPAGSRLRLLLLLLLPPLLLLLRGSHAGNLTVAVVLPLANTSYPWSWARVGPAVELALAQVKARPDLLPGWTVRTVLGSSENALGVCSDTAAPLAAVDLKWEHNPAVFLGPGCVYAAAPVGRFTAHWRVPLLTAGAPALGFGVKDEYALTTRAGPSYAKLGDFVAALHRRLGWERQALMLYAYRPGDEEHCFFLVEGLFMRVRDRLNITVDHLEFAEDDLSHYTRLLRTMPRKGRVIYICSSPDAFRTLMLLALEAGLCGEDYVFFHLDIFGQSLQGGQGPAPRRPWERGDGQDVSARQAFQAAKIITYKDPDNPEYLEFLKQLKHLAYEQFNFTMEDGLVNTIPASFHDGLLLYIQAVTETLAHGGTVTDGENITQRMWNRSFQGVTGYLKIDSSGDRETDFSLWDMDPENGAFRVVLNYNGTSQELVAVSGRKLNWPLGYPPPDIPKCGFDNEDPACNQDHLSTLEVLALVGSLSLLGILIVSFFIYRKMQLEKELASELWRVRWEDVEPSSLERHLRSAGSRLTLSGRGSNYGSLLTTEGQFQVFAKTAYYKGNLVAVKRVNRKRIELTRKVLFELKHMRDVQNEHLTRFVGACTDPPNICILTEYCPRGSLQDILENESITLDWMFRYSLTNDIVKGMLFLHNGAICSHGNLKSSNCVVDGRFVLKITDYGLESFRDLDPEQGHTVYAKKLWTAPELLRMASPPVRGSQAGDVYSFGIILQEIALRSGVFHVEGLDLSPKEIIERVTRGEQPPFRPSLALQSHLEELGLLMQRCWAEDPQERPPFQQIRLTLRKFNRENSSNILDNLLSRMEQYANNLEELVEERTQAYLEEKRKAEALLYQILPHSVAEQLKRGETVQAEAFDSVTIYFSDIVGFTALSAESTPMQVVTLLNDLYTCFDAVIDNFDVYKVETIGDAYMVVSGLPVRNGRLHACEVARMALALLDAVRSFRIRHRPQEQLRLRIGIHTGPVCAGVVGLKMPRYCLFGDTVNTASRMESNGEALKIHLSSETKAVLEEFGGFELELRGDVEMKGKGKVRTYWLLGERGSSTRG
Chain of Atrial natriuretic peptide receptor 2 (Homo sapiens) (P20594 whole entry, looked up): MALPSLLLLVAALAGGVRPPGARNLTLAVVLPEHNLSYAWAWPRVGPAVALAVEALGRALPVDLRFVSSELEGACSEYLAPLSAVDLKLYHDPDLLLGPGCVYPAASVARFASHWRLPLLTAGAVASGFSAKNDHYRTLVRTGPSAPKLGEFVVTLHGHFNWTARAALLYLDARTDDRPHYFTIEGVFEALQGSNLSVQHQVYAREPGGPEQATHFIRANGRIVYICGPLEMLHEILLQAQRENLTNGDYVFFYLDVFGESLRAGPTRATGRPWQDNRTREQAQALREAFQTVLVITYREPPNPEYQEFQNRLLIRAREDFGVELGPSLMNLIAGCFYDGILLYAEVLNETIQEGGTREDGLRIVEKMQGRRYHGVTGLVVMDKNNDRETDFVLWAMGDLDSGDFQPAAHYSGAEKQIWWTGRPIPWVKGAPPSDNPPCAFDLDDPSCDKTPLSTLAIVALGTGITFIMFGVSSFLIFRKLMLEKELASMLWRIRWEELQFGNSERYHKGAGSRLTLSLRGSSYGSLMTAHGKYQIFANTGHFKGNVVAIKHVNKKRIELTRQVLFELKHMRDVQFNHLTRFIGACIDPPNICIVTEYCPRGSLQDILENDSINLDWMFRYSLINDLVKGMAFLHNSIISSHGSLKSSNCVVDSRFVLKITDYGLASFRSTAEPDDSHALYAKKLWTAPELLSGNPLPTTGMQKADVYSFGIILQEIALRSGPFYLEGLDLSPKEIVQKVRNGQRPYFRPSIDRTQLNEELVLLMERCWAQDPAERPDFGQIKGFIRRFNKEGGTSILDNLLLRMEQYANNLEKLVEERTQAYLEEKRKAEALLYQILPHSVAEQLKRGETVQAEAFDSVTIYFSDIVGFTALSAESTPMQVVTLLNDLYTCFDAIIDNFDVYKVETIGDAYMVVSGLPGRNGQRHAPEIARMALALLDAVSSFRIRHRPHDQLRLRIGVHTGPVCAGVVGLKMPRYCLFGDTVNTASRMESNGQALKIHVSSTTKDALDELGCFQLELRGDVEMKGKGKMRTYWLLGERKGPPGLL

`O=C1NC(=O)C(=Cc2ccc3nccc(-c4ccncc4)c3c2)S1`: the Potency is 74.3 nM (active) in experiment [1]; 418 nM (active) in experiment [2]; 743 nM (active) in experiment [3]; 523 nM (active) in experiment [4]; 235 nM (active) in experiment [5]; 93.5 nM (active) in experiment [6]. Besides, the Potency was 187 nM (active) in [7]; 16.6 nM (active) in experiment [8]; 432 nM (active) in experiment [9]; 118 nM (active) in [10]; 1870 nM (active) in experiment [11]; 372 nM (active) in experiment [12]. Also, the Potency in experiment [13] was 1320 nM (active); in experiment [14], 743 nM (active).

On to `CC(C)N(CC[C@H](c1ccccc1)c1cc(CO)ccc1O)C(C)C`, for which the Potency result in [1], in experiment [15], in [2], in [3], in [5] and in [6] was “inactive” throughout. The Potency entry in [9], in experiment [10], in experiment [11], in experiment [12], in experiment [13] and in experiment [14] was “inactive” throughout.

As to `CC(=O)N[C@@H]1[C@H](O[C@@H]2c3ccc(c(Cl)c3)Oc3cc4cc(c3O[C@H]3O[C@H](CO)[C@@H](O)[C@H](O)[C@H]3NC(=O)CCCCCCCC(C)C)Oc3ccc(cc3Cl)C[C@H]3NC(=O)[C@H](N)c5ccc(O)c(c5)Oc5cc(O)cc(c5)[C@H](NC3=O)C(=O)N[C@H]4C(=O)N[C@H]3C(=O)N[C@@H]2C(=O)N[C@@H](C(=O)O)c2cc(O)cc(O[C@H]4O[C@H](CO)[C@@H](O)[C@H](O)[C@H]4O)c2-c2cc3ccc2O)O[C@H](CO)[C@@H](O)[C@@H]1O`, the Potency entry in [1], in [15], in [2], in experiment [4], in experiment [5] and in experiment [6] was “inactive” each time. Further, the Potency entry in experiment [7], in experiment [8], in experiment [9], in experiment [10], in experiment [11] and in experiment [12] was “inactive” each time. The Potency entry in [16], in experiment [13] and in [14] was “inactive” throughout.

With `C[C@@H]1[C@H](C)CC[C@]2(C(=O)O)CC[C@]3(C)C(=CC[C@@H]4[C@@]5(C)C[C@@H](O)[C@H](O)[C@@](C)(CO)[C@H]5CC[C@]43C)[C@@H]12`, the Potency entry in experiment [1], in experiment [15], in experiment [2], in experiment [4], in [7] and in experiment [8] was “inactive” in each case. Also, the Potency result in experiment [9], in experiment [10], in experiment [11], in experiment [13] and in experiment [14] was “inactive” throughout.

With `CN[C@H](CC(C)C)C(=O)N[C@H]1C(=O)N[C@@H](CC(N)=O)C(=O)N[C@@H]2C(=O)N[C@H]3C(=O)N[C@H](C(=O)N[C@H](C(=O)O)c4cc(O)cc(O)c4-c4cc3ccc4O)[C@H](O)c3ccc(c(Cl)c3)Oc3cc2cc(c3O[C@@H]2O[C@H](CO)[C@@H](O)[C@H](O)[C@@H]2O[C@H]2C[C@](C)(N)[C@H](O)[C@H](C)O2)Oc2ccc(cc2Cl)[C@H]1O`, the Potency entry in [1], in [2], in experiment [3], in experiment [4], in [5] and in experiment [6] was “inactive” each time. In addition, the Potency result in experiment [7], in experiment [8], in [9], in experiment [10], in [11] and in [12] was “inactive” each time. The Potency result in experiment [16], in experiment [13] and in experiment [14] was “inactive” in each case. Moreover, the outcome in experiment [17], in [18], in experiment [19] and in experiment [20] was inactive.

For `CCCNS(=O)(=O)Nc1ncnc(OCCOc2ncc(Br)cn2)c1-c1ccc(Br)cc1`, the Potency entry in [1], in [15], in experiment [2], in [5], in [6] and in experiment [7] was “inactive” each time. The Potency entry in [9], in [10], in [11], in experiment [12], in experiment [16] and in experiment [14] was “inactive” each time.
